Compounds with a hit are over-represented: about 11% of the library has one in this group of screens.
Pf growth 48h: Primary qHTS for delayed death inhibitors of the malarial parasite plastid, 48 hour incubation; P. falciparum luciferase growth in erythrocytes, 48 h; Potency, µM (highest dose often 28.7 µM), without a hit: at the top dose activity change, negative = inhibition, usual class: inhibitors; hit rate 5.9% among 310,000; AID 504832, 2011; also: % is scaled to controls: 0 for no effect and ±100 for the full control effect
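A one-generation exposure of luciferase-tagged malaria parasites in RPMI 1640/Albumax erythrocyte culture, 37 C and 5% CO2. Inhibition is inferred from decreased luminescence after adding detection reagent.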
Pf growth 96h: Primary qHTS for delayed death inhibitors of the malarial parasite plastid, 96 hour incubation; AID 504834, 2011; Potency, µM (titrated, usually from 28.7 µM), for the others: at the highest dose activity change, negative = inhibition, actives largely listed as inhibitors; hit rate 6.9% among 320,000; P. falciparum luciferase reporter growth, 96 h; also: % is scaled to controls: 0 for no effect and ±100 for the full control effect
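Two parasite generations (96 h, 37 C, 5% CO2) of compound exposure in infected erythrocytes (0.05% parasitemia, 2% hematocrit). Luciferase-reporter P. falciparum; decreased luminescence indicates inhibited growth, aimed at apicoplast-acting delayed death.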
HCV inhibitor: qHTS Assay for Inhibitors of Hepatitis C Virus (HCV) | Huh7.5.1 HCVcc-Cre infection, luciferase reporter, 44 h | Potency, µM (highest dose often 41.8 µM), inactives show at the highest dose activity change, negative = inhibition, usual class: inhibitors | hit rate 3.4% among 340,000 | AID 651820, 2012; also: % is scaled to controls: 0 for no effect and ±100 for the full control effect
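Infectious HCV cell culture screen: compound-treated cells (1,000/well, pre-plated 4 h) are infected with HCVcc-Cre at roughly 0.5 moi and grown 44 h. Infection is quantified by luciferase signal after 15 min substrate incubation at room temperature.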
AmpC inh no detg: qHTS Inhibitors of AmpC Beta-Lactamase (assay without detergent). AmpC nitrocefin hydrolysis, absorbance 480 nm, 0.0001% Triton. Potency, µM (top dose mostly 57.1 µM), inactives show top-dose activity change, negative = inhibition, usual class: inhibitors. AID 485341, 2010. P00811. hit rate 0.52% among 330,000;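 also: plate controls were no compound for no effect and no enzyme for full effect; nearly all actives have a fitted effect of over 20% in size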
Target sequence (P00811 whole entry, looked up): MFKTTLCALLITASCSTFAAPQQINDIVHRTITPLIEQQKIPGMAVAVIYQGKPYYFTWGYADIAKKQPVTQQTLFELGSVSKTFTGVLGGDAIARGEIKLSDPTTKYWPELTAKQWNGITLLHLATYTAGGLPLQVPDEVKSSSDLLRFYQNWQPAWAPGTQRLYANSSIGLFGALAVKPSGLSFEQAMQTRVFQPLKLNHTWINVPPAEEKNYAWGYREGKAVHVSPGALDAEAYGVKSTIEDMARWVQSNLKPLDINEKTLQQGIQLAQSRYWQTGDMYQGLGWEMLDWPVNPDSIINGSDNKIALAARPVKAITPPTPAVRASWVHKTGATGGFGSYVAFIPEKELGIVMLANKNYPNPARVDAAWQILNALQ
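20 mM phosphate pH 7.0 + 0.01% (detergent screen) or 0.0001% Triton X-100; 5.3 nM AmpC reagent; cpd preinc 15 min RT; nitrocefin (800 uM stock) to start; A480 q20 s × 4 min; Activity was normalised to no-enzyme and no-compound control wells.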
AMA1-RON2 inh: qHTS for Inhibitors of AMA1-RON; Towards Development of Antimalarial Drug Lead: Primary Screen; Plasmodium falciparum AMA1 (3D7) - RON2 peptide interaction; AlphaScreen AMA1-biotinylated RON2 peptide binding; Potency, µM (top dose mostly 58.2 µM), for inactives: top-dose activity change, negative = inhibition, most hits filed as inhibitors; hit rate 0.2% among 360,000; AID 720542, 2013;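 also: 0% = vehicle wells and -100% = peptide control; nearly all actives have a fitted effect of over 45% in size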
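AMA1 (3D7) with his tag at 25 nM final met compounds first, then biotinylated RON2 peptide at 25 nM; detection used donor plus acceptor beads, 10 µg/mL apiece, read by AlphaScreen after 30 min at room temperature.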
AmpC inh detg: qHTS Inhibitors of AmpC Beta-Lactamase (assay with detergent). Potency, µM (top dose mostly 114 µM), inactives show at the highest dose activity change, negative = inhibition, actives largely listed as inhibitors. AID 485294, 2010. hit rate 0.041% among 370,000. AmpC hydrolysis of nitrocefin, absorbance 480 nm, 0.01% Triton;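 also: 0% = no-compound wells and -100% = no-enzyme wells; nearly all actives have a fitted effect of over 25% in size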
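20 mM phosphate pH 7.0 + 0.01% (detergent screen) or 0.0001% Triton X-100; 5.3 nM AmpC reagent; cpd preinc 15 min RT; nitrocefin (800 uM stock) to start; A480 q20 s × 4 min; Activity was normalised to no-enzyme and no-compound control wells.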
HCV inh confirm: qHTS Assay for Inhibitors of Hepatitis C Virus (HCV): Confirmation Assay for Cherry-picked Compounds. HCVcc-Cre infectious virus cell assay, luciferase, inhibition. AID 720575, 2013. hit rate 78% among 640. Potency, µM (series often up to 41.8 µM), for inactives: at the highest dose activity, negative = inhibition, actives largely listed as inhibitors. shares compounds with HCV inhibitor; also: nearly all actives have a fitted effect of over 80% in size
HCV host tox: qHTS Assay for Inhibitors of Hepatitis C Virus (HCV): Cytotoxicity Counterscreen for Cherry-picked Compounds; hit rate 22% among 640; shares compounds with HCV inhibitor; HCV host cell line cytotoxicity counterscreen; Potency, µM (titrated, usually from 41.8 µM), without a hit: top-dose activity change, negative = cytotoxicity, most hits filed as inhibitors;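 also: 44 h compound exposure; % is scaled to controls: 0 for no effect and ±100 for the full control effect; nearly all actives have a fitted effect of over 55% in size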
Active calls of the source: *; ? = inconclusive; / = not tested or not shown. Calls follow the shape of the dose curve; as a rule, active = well fitted curve in the direction sought with a large enough effect; inconclusive = small, poorly fitted or top-dose-only effect, or another doubt; inactive = no such curve, though single readings can be large; an effect the other way counts as inactive or inconclusive. Potency is read from the fitted curve at half-maximal effect.

SMILES	Pf growth 48h	Pf growth 96h	HCV inhibitor	AmpC inh no detg	AMA1-RON2 inh	AmpC inh detg	HCV inh confirm	HCV host tox
Cc1cnc(NC(=O)CCCc2nc3ccccc3s2)s1	-13%	35%	2.8µM*	-8%	-3%	7%	16µM*	-35%
COCCn1c(C)cc(O)c(C(c2ccccc2)N2CCN(c3ccc(F)cc3)CC2)c1=O (stereo not drawn)	/	/	/	/	/	8%	/	/
CC(C)Oc1ccccc1/C=N/NC(=O)c1ccc(F)cc1	16%	-7%	7.9µM*	-30%	5%	0%	?	-10%
O=C(COc1ccc(F)cc1)NC1CC(=O)N(c2ccc3c(c2)OCCO3)C1 (stereo not drawn)	/	/	/	/	/	2%	/	/
CCCCCOC(=O)CSc1nc2c(c(=O)[nH]c(=O)n2C)n1Cc1ccc(Cl)cc1	?	-9%	2.8µM*	-18%	-5%	5%	5.6µM*	20%
CC(C)(C)C1C/C(=C/c2ccccn2)C(=O)/C(=C/c2ccccn2)C1 (stereo not drawn)	2.1µM*	-21%	0.89µM*	-13%	5%	?	1µM*	1.4µM*
COc1cc2c(cc1OC)C(c1ccc(F)cc1)N(c1cccc(C#N)c1)C(=O)C2 (stereo not drawn)	/	/	/	/	/	0%	/	/
Cc1ccccc1OCC(=O)Nc1ccc(OCc2cc(=O)n3ccccc3n2)cc1	/	/	/	/	/	21%	/	/
CNc1ccc(Br)cc(C(=O)/C=C/c2cc(OC)ccc2OC)c1=O	?	-104%	5µM*	-26%	?	0%	?	-27%
Cc1ccc(C)c2nc(SCC(=O)N3CCCc4ccccc43)c(C#N)cc12	3%	?	6.3µM*	-25%	11%	1%	7µM*	15%
COc1ccc(CNC(=O)Cc2c(C)c3c(cc(C)c4c(C)coc43)oc2=O)cc1OC	/	/	/	/	/	16%	/	/
COc1cc(CSc2nnnn2-c2ccc(C)cc2)cc(OC)c1OC	?	119%	?	90%	-1%	5%	1.8µM*	-94%
CCOc1ccc(NC(=O)Cn2c(=O)n(CC3CCC(C(=O)NCCc4ccccc4)CC3)c(=O)c3ccccc32)cc1 (stereo not drawn)	/	/	/	/	/	-3%	/	/
COc1ccc(N/N=C(/N=Nc2nc(C)cc(=O)[nH]2)c2ccccc2)cc1	1.7µM*	/	4.5µM*	-1%	7%	2%	7.9µM*	11µM*
CCC1=Nc2cc(C(=O)N3CCC(C)CC3)ccc2Sc2ccc(C)cc21	/	/	/	/	/	0%	/	/
O=C(Cn1c(SCc2ccc(F)cc2)nc2cccnc21)Nc1ccccc1F	/	/	/	/	/	3%	/	/
Cc1ccc(CSc2nnc(-n3c(=O)c(C#N)cc4c(=O)n5cc(C)ccc5nc43)s2)cc1	/	/	/	/	/	3%	/	/
Cc1cccc(N2CCc3c2nc2ccccc2c3N)c1	?	10µM*	8.9µM*	-3%	-9%	-8%	22µM*	-24%
CCOc1ccc(C(=O)C(CCC(CN(C)C)C(=O)c2ccc(OCC)cc2)CN(C)C)cc1 (stereo not drawn)	?	?	3.2µM*	185%	-1%	0%	7.9µM*	7.9µM*
COc1ccc(N2CCN(C(=O)CCn3c(=O)c4cccn4c4cccnc43)CC2)cc1	/	/	/	/	/	2%	/	/
COc1ccc(Cl)cc1NC(=O)C(OC)c1ccccc1 (stereo not drawn)	-29%	8%	6.3µM*	0%	-1%	-7%	20µM*	26%
CCOc1ccccc1C1C(C(=O)Nc2ccccc2)=C(C)Nc2nc(SCC(=O)c3ccc(C)cc3)nn21 (stereo not drawn)	/	/	/	/	/	3%	/	/
CCOC(=O)c1c(C)oc2ncnc(NCCCN3CCN(c4cc(C)ccc4C)CC3)c12	/	/	/	/	/	-1%	/	/
CCCCOC(=O)c1cccc(NC(=O)/C=C/c2ccccc2Cl)c1	/	/	/	/	/	5%	/	/
Cc1ccc(CN(Cc2ccco2)C(=O)c2oc3c(C)c(C)ccc3c2C)cc1	/	/	/	/	/	16%	/	/
SMILES	Pf growth 48h	Pf growth 96h	HCV inhibitor	AmpC inh no detg	AMA1-RON2 inh	AmpC inh detg	HCV inh confirm	HCV host tox
Cc1ccc(C)c(NC(=O)N2CCc3cc(S(=O)(=O)N4CCC(C)CC4)ccc32)c1	/	/	/	/	/	19%	/	/
CSc1nc2cc(Oc3cccc(Cl)c3Cl)c(Cl)cc2[nH]1	6.7µM*	12µM*	7.9µM*	-20%	0%	4%	?	26%
O=c1c(-c2ccc(O)cc2)coc2cc(O)cc(O)c12	121%	178%	0.89µM*	-42%	8%	-2%	-7%	-4%
O=C(COc1ccccc1)Nc1cc(S(=O)(=O)N2CCOCC2)ccc1N1CCCC1	?	?	3%	33%	11%	-3%	/	/
CCOc1ccccc1C1CC(=O)Oc2c1c(=O)n(C)c1ccccc21 (stereo not drawn)	/	/	/	/	/	1%	/	/
CC1(C)Cc2c(C#N)c(SCC(=O)O)nc(N3CCOCC3)c2CO1	/	/	8%	/	-4%	/	/	/
CCOc1ccccc1CNC(=O)c1ccc(Sc2ccc(Cl)cc2)c(NC(C)=O)c1	-4%	?	?	-10%	4%	-7%	13µM*	18%
O=C(Cc1csc(Nc2nc(=S)[nH]c3ccccc23)n1)N1CCN(c2cccc(C(F)(F)F)c2)CC1	-16%	2%	5.6µM*	-55%	46%	3%	13µM*	13µM*
NS(=O)(=O)c1ccc(CCNc2nc3c(-c4cccc(F)c4)nnn3c3ccccc23)cc1	-14%	-12%	1.4µM*	-12%	17%	?	7µM*	-16%
COc1ccccc1NS(=O)(=O)c1cc(C(=O)NC2CCN(Cc3ccccc3)CC2)ccc1C	/	/	5.6µM*	/	-7%	/	2.8µM*	2.2µM*

Screening data as filed in PubChem BioAssay.
